Records with an inconclusive call do not appear. Active and inactive are the calls of the source. Calls come from the whole dose curve; as a rule, active = well fitted cell-killing curve with a large enough effect; inconclusive = small, poorly fitted or top-dose-only effect, or effect the other way; inactive = flat fitted curve, though single readings scatter.
Each compound was assayed on CAOV3 (assay: Primary qHTS to identify gynecologic anti-cancer compounds using libraries of approved drugs and bioactive compounds (AID 1345084; note: nearly all actives have a fitted effect of over 55% in size)). Settings: Gynecologic cancer cell panel viability, ATPlite luminescence, 48 h; series mostly up to 57.5 µM; activity change, negative = cytotoxicity: at the top concentration.
Text: National Center for Advancing Translational Sciences [NCATS] Assay Overview: Chemotherapeutic drug responses vary from cancer to cancer and from patient to patient. These variations could be caused by a number of factors including patient genomic background, tumor mutations, tumor heterogeneity, and aspects of drug treatment. Chemotherapeutic drug resistance is also a common issue and can lead to ineffective treatment and patient death. Here we have profiled the cell killing effects of thousands of compounds to characterize the responses in three gynecological cancers, identify cancer-selective compounds, and understand the diversity of responses to these compounds from pan-cancer suppressors to single cell line selective compounds. In this assay, we screened a 7,914 compound drug library that included approved drug and bioactive compounds in six ovarian, three cervical, and […] placental cancer cell lines using the ATPlite assay for cell viability. […] The cervical cancer cell lines included HeLa, Ca Ski, and C-33 A. The placental cancer cell lines included JEG-3. HEK 293T cells were used as the control cell line to determine the selectivity index. ATPlite is a luminescence based assay reliant on the conversion of a luciferase substrate to light in the presence of ATP. As a cytotoxic compound will suppress growth and decrease the number of cells, the concentration of ATP will decrease, and less light signal will be detected in the well.
Assay Protocol Summary: 1,000 cells in 4 uL of media were dispensed into white, solid bottom 1536-well plates using a Multidrop Combi (Thermo Scientific). The Assay plates were incubated for 16 hours at 37 C with 5% CO2 in assay plates, followed by the addition of 23 nL of DMSO or drug dissolved in DMSO. Each compound was assayed in five concentrations (0.092, 0.46, 2.3, 11.5, and 57.5 uM), using the automated Wako 1536 Pin Tool workstation and incubated at 37 C with 5% CO2 48 hours. 4 uL of ATPlite, the ATP monitoring reagent, was then added to the each well of the assay plates using the Multidrop Combi reagent dispenser followed by incubation for 15 minutes at room temperature. The resulting luminescence was measured using the ViewLux plate reader.
In the case of `CC(=O)O[C@]1(C(C)=O)CC[C@H]2[C@@H]3C=C(Cl)C4=CC(=O)CC[C@]4(C)[C@H]3CC[C@@]21C`, the “activity change, negative = cytotoxicity” value was 0.605% (inactive).
For `C[N+]1(C)CCC(=C(c2ccccc2)c2ccccc2)CC1`, the “activity change, negative = cytotoxicity” value was 10.6% (inactive).
For `COc1cc(O)c(C(=O)c2ccccc2)cc1S(=O)(=O)O`, the “activity change, negative = cytotoxicity” value was -2.87% (inactive).
For `NC(=O)C1(N2CCCCC2)CCN(CCCC(=O)c2ccc(F)cc2)CC1`, the “activity change, negative = cytotoxicity” value was 6.13% (inactive).
For `CCOc1ccccc1C(N)=O`, the “activity change, negative = cytotoxicity” value was 0% (inactive).
With `Nc1nc(-c2ccccc2)c(Br)c(=O)[nH]1` the “activity change, negative = cytotoxicity” value was -3.9% (inactive).
`CC(=O)O[C@]1(C(C)=O)CC[C@H]2[C@@H]3C=C(C)C4=CC(=O)CC[C@]4(C)[C@H]3CC[C@@]21C` was tested, and the “activity change, negative = cytotoxicity” value was 2.14% (inactive).
For `C[C@@H](O)[C@H]1C(=O)N2C(C(=O)O)=C(S[C@@H]3CN[C@H](CNS(N)(=O)=O)C3)[C@H](C)[C@H]12`, the “activity change, negative = cytotoxicity” value was 12.3% (inactive).
For `NS(=O)(=O)c1cc(C(=O)O)cc(N2CCCC2)c1Oc1ccccc1`, the “activity change, negative = cytotoxicity” value was 1.02% (inactive).
`COc1ccc(C(=O)c2ccccc2)c(O)c1` was tested, and the “activity change, negative = cytotoxicity” value was 1.86% (inactive).
With `COc1ccc(/C=N/NC(=O)c2ccncc2)cc1OC` the “activity change, negative = cytotoxicity” value was -1.09% (inactive).
In the case of `Cc1c[nH]c2ccccc12`, the “activity change, negative = cytotoxicity” value was 10.7% (inactive).
In the case of `CCN(CC)CCOC(=O)C(Cc1cccc2ccccc12)CC1CCCO1` (stereo not given), the “activity change, negative = cytotoxicity” value was -16.1% (inactive).
For `CCC1Nc2cc(Cl)c(S(N)(=O)=O)cc2S(=O)(=O)N1` (stereo not given), the “activity change, negative = cytotoxicity” value was -8.23% (inactive).
`CC1(COc2ccc(CC3SC(=O)NC3=O)cc2)CCCCC1` (stereo not given) was tested, and the “activity change, negative = cytotoxicity” value was 10.3% (inactive).
`CCNC(=O)NCc1cccc(Cl)c1` was tested, and the “activity change, negative = cytotoxicity” value was -1.7% (inactive).
For `CC(=O)Nc1ccc(OCC(O)CNC(C)C)cc1` (stereo not given), the “activity change, negative = cytotoxicity” value was 4.8% (inactive).
`CC1=C(C(=O)O)N2C(=O)[C@@H](NC(=O)[C@H](N)c3ccccc3)[C@H]2SC1` was tested, and the “activity change, negative = cytotoxicity” value was 14% (inactive).
In the case of `CCN(CC)CCNC(=O)COc1ccc(OC)cc1`, the “activity change, negative = cytotoxicity” value was 5.67% (inactive).
`Nc1ccc(C(=O)NCC(=O)O)cc1` was tested, and the “activity change, negative = cytotoxicity” value was 22.7% (inactive).
In the case of `O=C(O)CCNC(=O)c1ccccc1`, the “activity change, negative = cytotoxicity” value was -0.079% (inactive).
With `Nc1nc(N)c(-c2ccccc2)s1` the “activity change, negative = cytotoxicity” value was 26% (inactive).
For `C=C1c2cccc(O)c2C(O)=C2C(=O)[C@]3(O)C(O)=C(C(N)=O)C(=O)[C@@H](N(C)C)[C@@H]3[C@@H](O)[C@H]12`, the “activity change, negative = cytotoxicity” value was -0.26% (inactive).
With `CC(=O)NCCCCCC(=O)O` the “activity change, negative = cytotoxicity” value was 3.25% (inactive).
In the case of `O=C(Nc1ncc([N+](=O)[O-])s1)c1cccs1`, the “activity change, negative = cytotoxicity” value was -6.96% (inactive).
`CCCCCCCC/C=C\CCCCCCCCN` was tested, and the “activity change, negative = cytotoxicity” value was 3.86% (inactive).
In the case of `CC(C)Cc1ccc(CC(=O)O)cc1`, the “activity change, negative = cytotoxicity” value was -18.6% (inactive).
For `C[C@]12CCC(=O)C=C1C=C[C@@H]1[C@@H]2CC[C@@]2(C)[C@H]1CC[C@@]21CCC(=O)O1`, the “activity change, negative = cytotoxicity” value was -8.9% (inactive).
In the case of `CCCCCCCCCCCCSCCOCCO`, the “activity change, negative = cytotoxicity” value was -1.97% (inactive).
With `COc1cc(C(=O)NCc2ccc(OCCN(C)C)cc2)cc(OC)c1OC` the “activity change, negative = cytotoxicity” value was -4.4% (inactive).
For `O=C(Nc1ccc([N+](=O)[O-])cc1)Nc1ccc([N+](=O)[O-])cc1`, the “activity change, negative = cytotoxicity” value was -0.738% (inactive).
For `CN1CCN(c2c(F)cc3c(=O)c(C(=O)O)cn4c3c2SCC4)CC1`, the “activity change, negative = cytotoxicity” value was 2.1% (inactive).
`O=C(CCN1CCN2CCCC2C1)N1c2ccccc2Sc2ccc(Cl)cc21` (stereo not given) was tested, and the “activity change, negative = cytotoxicity” value was 1.75% [at 25.3 µM] (inactive).
In the case of `Cc1ccc(-c2ncc(Cl)cc2-c2ccc(S(C)(=O)=O)cc2)cn1`, the “activity change, negative = cytotoxicity” value was 5.15% (inactive).
For `COc1cc([C@H]2Oc3cc([C@H]4Oc5cc(O)cc(O)c5C(=O)[C@@H]4O)ccc3O[C@@H]2CO)ccc1O`, the “activity change, negative = cytotoxicity” value was -11.8% (inactive).
`C[N+]12CCC(CC1)C(OC(=O)C(O)(c1ccccc1)c1ccccc1)C2` (stereo not given) was tested, and the “activity change, negative = cytotoxicity” value was -1.62% (inactive).
For `O=C(O)P(=O)(O)O`, the “activity change, negative = cytotoxicity” value was 17.2% (inactive).
For `Cn1c(=O)c2[nH]c(Br)nc2n(C)c1=O`, the “activity change, negative = cytotoxicity” value was -12.3% (inactive).
`CC(C)Nc1cccnc1N1CCN(C(=O)c2cc3cc(NS(C)(=O)=O)ccc3[nH]2)CC1` was tested, and the “activity change, negative = cytotoxicity” value was 10.5% (inactive).
`O=C(O)CCC(=O)Nc1ccc(S(=O)(=O)Nc2nccs2)cc1` was tested, and the “activity change, negative = cytotoxicity” value was -1.75% (inactive).
% is set by controls: 0 for no effect and ±100 for the full control effect.
